DAX1 inh-1 – DAX1 (NR0B1) inhibitors on StAR promoter, primary screen, cell-based, luminescence, SF-1 (NR5A1), full-length DAX-1; 1.1% of 370,000 active; HEK293T StAR-luciferase reporter, SF-1/DAX-1 repression relief; inhibition, % at 6.8 µM;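 active = inhibition above the mean over all tested compounds plus 3 SD, cut at about 3.6% in these data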;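 also: 0% = DAX-1 cells with DMSO and 100% = cells lacking DAX-1 with DMSO; higher inhibition means more luminescence from relief of DAX-1 repression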
hgDAF12 agonist – H. glycines DAF-12 receptor agonists, primary screen, cell-based, luminescence, HEK293, GAL4 fusion, UAS-luciferase; Nuclear hormone receptor DAF-12 (Heterodera glycines), GAL4 fusion; HEK293 GAL4-hgDAF12 UAS-luciferase reporter, agonist luminescence; normalized to butyrate control; activation, % at 6.8 µM; 1.8% of 370,000 active; AID 687014, 2013;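 active = activation above a cutoff set at the mean of all screened compounds plus 3 SD, cut at about 10% in these data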;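 also: 0% = DMSO wells and 100% = sodium butyrate wells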
DAX1 inh-2 – DAX1 (NR0B1) inhibitors, primary screen, cell-based, HEK293, Gal4-DAX1, luciferase luminescence; 0.99% of 340,000 active; inhibition, % at 6.75 µM; HEK293 Gal4-DAX1 luciferase reporter;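 active = inhibition above the mean over all tested compounds plus 3 SD, cut at about 4.2% in these data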;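 also: 0% = DAX1-transfected cells with DMSO and 100% = empty-vector control cells with DMSO; inhibition shows as a rise in luminescence from relieved DAX1 repression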
Target sequence (P51843 207-470 limits assumed): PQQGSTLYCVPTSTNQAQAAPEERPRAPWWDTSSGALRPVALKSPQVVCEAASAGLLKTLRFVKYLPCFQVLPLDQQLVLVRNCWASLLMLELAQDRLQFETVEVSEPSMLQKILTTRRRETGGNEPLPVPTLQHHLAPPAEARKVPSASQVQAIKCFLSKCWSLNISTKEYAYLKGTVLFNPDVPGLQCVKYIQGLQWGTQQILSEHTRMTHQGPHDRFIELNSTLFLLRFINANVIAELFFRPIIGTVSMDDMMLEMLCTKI
SMARCA2 activ – SMARCA2 (BRM) function activators, primary screen, cell-based, luminescence, high throughput. MG213 cells, MMTV-luciferase reporter, dexamethasone, overnight. activation, % at 9.1 µM. 1% of 370,000 active. AID 652017, 2013; in the data active = activation above about 7.8%;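 also: 0% = vehicle wells and 100% = reference activator wells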
hcDAF12 agonist – H. contortus DAF-12 nuclear receptor activators, primary screen, cell-based, luminescence, HEK293, lit1-tk-luc reporter; HEK293 hcDAF-12 lit1-tk-luc reporter; 0% DMSO, 100% Δ7-dafachronic acid; activation, % at 6.8 µM; 1.4% of 370,000 active;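 active = activation above the mean of all tested compounds plus 3 SD, cut at about 5.5% in these data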;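 also: 100% = response to 3 µM Δ7-dafachronic acid high control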
ssDAF-12 act – S. stercoralis DAF-12 nuclear receptor activators, primary screen, cell-based, luminescence, HEK293, GRIP1 co-expression, lit1-tk-luc; activation, % at 6.8 µM; 1% of 370,000 active; HEK293 ssDAF-12/GRIP1 lit1-tk-luc reporter; % of 3 µM dafachronic acid response;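 active = activation above the mean over all tested compounds plus 3 SD, cut at about 0.9% in these data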;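 also: 0% = DMSO-only wells and 100% = 3 µM delta7-dafachronic acid wells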
Starred values were filed as active, the others as inactive; . = not tested or not shown. A selection: hits, their analogues and other compounds. The true share with any hit is near 4.8%.

SMILES	DAX1 inh-1	hgDAF12 agonist	DAX1 inh-2	SMARCA2 activ	hcDAF12 agonist	ssDAF-12 act
Cc1ccc(-n2ncc3c(=O)[nH]c(SCC(=O)N4CCCc5ccccc54)nc32)cc1	-0.3	-0.2	1.7	1.0	-1.9	-1.1
Cc1ccc(NC(=O)Cn2c(=O)n(Cc3ccco3)c(=O)c3ccccc32)c(C)c1	0.2	-1.0	-0.7	-4.8	0.7	-0.9
CCCCCCOc1ccc(/C(N)=N/O)cc1	-0.5	10.8*	2.7	5.0	4.0	-1.1
COC(=O)c1ccc(COc2ccc(CNCc3ccc(Cl)cc3)cc2)cc1	-0.4	11.7*	1.1	5.7	1.4	-0.6
C/C=C(/CCC1NCCc2c1[nH]c1ccccc21)[Si](C)(C)C (configuration not stated)	-0.2	2.9	0.0	3.7	3.9	1.3*
O=C(Nc1ccc2c(c1)OCO2)C1CCCCC1	4.0*	2.9	0.5	1.6	-0.8	-0.6
CCc1ccc(-c2csc(NC(=O)C3CCCO3)c2C(=O)OC(C)C)cc1 (configuration not stated)	-0.8	-1.7	0.7	1.1	-1.0	-1.2
CC(=O)c1cccc(NC(=O)C(C)OC(=O)CCC2CCCCC2)c1 (configuration not stated)	-2.4	4.8	0.1	-0.1	0.7	-0.9
Cn1c(/N=C/c2cc(Cl)ccc2O)nc2ccccc21	0.7	3.7	.	-0.4	6.5*	1.6*
O=C(CSc1nnc(NC2CCCCC2)s1)Nc1ccc(N2CCOCC2)cc1	1.4	1.4	0.8	-0.7	0.8	-0.5
O=CN1CCN(C(=O)CN2C(=O)c3ccccc3C2=O)CC1	0.5	0.6	-0.6	1.1	0.5	-1.1
CC(=O)N1CCc2c(sc(NC(=O)Cc3ccc(F)cc3)c2C(N)=O)C1	-2.8	-0.5	0.5	-1.7	-1.3	-1.2
O=C1C(=O)N(CCO)C(c2ccccc2)/C1=C(\O)c1ccccc1 (configuration not stated)	-0.5	-1.9	2.1	-0.7	4.5	-0.6
COc1ccc(S[C@]2(C(=O)N(C)C)CC(=O)N(c3ccccc3)[C@@H]2c2ccc(OC)cc2)cc1	-0.8	11.8*	.	-3.2	2.1	-0.1
C/C(=N/NC(=O)c1ccc2c(c1)OCO2)c1ccc(Br)s1	0.5	3.2	1.2	4.1	-0.2	0.9*
COc1ccccc1NC(=O)COC(=O)C1CCN(/C=C/C(=O)C(F)(F)F)CC1	-0.1	-2.1	3.2	-2.0	-0.2	-1.7
S=C(c1ccc(-c2cccc(Cl)c2)o1)N1CCOCC1	3.5	13.1*	3.1	7.2	5.5	-0.4
COc1cc(-c2nc(-c3ccc(NC(=O)c4ccc(Br)o4)cc3)no2)cc(OC)c1OC	1.0	4.0	0.0	-1.1	1.3	-1.1
COc1cccc(/C=N/NC(=S)Nc2cccc(C(=O)O)c2)c1	2.3	9.8	-2.0	4.4	2.7	1.6*
O=C(O)c1ccc(-c2nc(-c3ccc(Cl)cc3Cl)cs2)cc1	0.8	8.5	1.6	4.4	-0.5	-0.3
COc1cccc(CNC(=O)C2CCN(S(=O)(=O)N3CCC4(CC3)OCCO4)CC2)c1	-0.2	-1.0	0.6	-1.6	-1.4	-1.5
Cc1cccc(OCc2nc(-c3nonc3N)no2)c1C	2.0	10.6*	1.0	5.7	1.9	-0.8
Cc1ccc(S(=O)(=O)N/N=C/c2cc(Br)ccc2O)cc1	1.3	-1.6	0.2	5.2	-1.4	-1.3
COc1cc(OC)c2c(-c3ccccc3)cc(=O)oc2c1C(CCN1CCCC(C)C1)c1ccc2c(c1)OCO2 (configuration not stated)	-0.6	-1.2	-0.5	1.1	3.2	-0.9
COc1ccc(Nc2nc(-c3cc4cccc(OC)c4oc3=O)cs2)cc1	0.3	4.9	3.5	-1.2	-1.9	-0.8
SMILES	DAX1 inh-1	hgDAF12 agonist	DAX1 inh-2	SMARCA2 activ	hcDAF12 agonist	ssDAF-12 act
CN(C=O)c1ccc(CSc2ccccc2)cc1	0.7	11.8*	0.1	4.0	5.5	-0.7
CCN(CC)CCCNC(=O)C(C)n1c2ccccc2c2nc(=O)cc(C)n21 (configuration not stated)	0.6	-1.2	5.4*	0.2	-1.1	-0.8
C#CCOc1ccc(C2C3=C(CCCC3=O)N(CC(=O)O)C3=C2C(=O)CCC3)cc1Br	0.1	-2.0	-0.3	-1.1	-0.9	-1.5
O=C(c1nc2ncccn2n1)N1CCN(c2ccccc2)CC1	3.7*	-1.2	0.4	0.8	-0.7	-1.1
CN1CCN(c2ccc(Cl)cc2NC(=O)/C=C/c2ccc(F)cc2)CC1	-0.1	-1.5	5.7*	5.0	0.0	-1.6
O=c1[nH]nc(-c2n[nH]c(=O)o2)o1	-0.3	-0.6	-1.6	1.8	3.0	-0.4
C=CCn1cnc2scc(-c3ccc(OC)cc3)c2c1=O	-0.3	-1.5	-1.8	-4.1	-2.4	-1.5
O=C(O)c1ccc(-n2nnnc2Oc2ccccc2C(=O)N2CCOCC2)cc1	-0.5	-0.5	4.9*	2.0	-0.7	-1.0
CCn1ncc(C(=O)Nc2cc(C)on2)c1C	1.4	11.8*	2.2	3.9	1.2	-0.9
Cc1ccc(-c2cc(NC(=O)c3ccccc3[N+](=O)[O-])n[nH]2)cc1	0.5	0.9	-1.5	0.7	-0.6	-1.4
COc1ccc(-n2nc3ccc(N)cc3n2)cc1Cl	0.1	4.7	-1.5	-3.0	0.7	-1.3
Cc1ccc(-c2csc(-c3c[nH]c4ccccc34)n2)c(C)c1	0.8	8.7	1.6	2.3	0.7	0.0
CC1CCCCN1CCNC(=O)CC1Oc2ccccc2NC1=O (configuration not stated)	1.4	2.5	4.6*	0.6	2.1	3.2*
CC1=C(O)c2ccccc2C(=O)C1=O	-1.0	0.3	.	0.3	-2.4	-1.6
Cc1ccc(/C=N/n2c(C)nnc2C)o1	0.3	0.9	4.3*	0.6	4.0	0.5
COc1ccc(Cl)c2sc(N(CCN(C)C)C(=O)CCS(=O)(=O)c3ccc(C)cc3)nc12	-0.1	3.5	-0.5	-0.9	0.4	-1.3
O=C(COC(=O)c1cncc(Br)c1)Nc1ccc(N2CCCCC2)cc1	-1.1	1.3	1.1	-0.7	4.5	1.8*
CCOc1ccccc1N(C(=O)Nc1cccc(Cl)c1)C1=NC(C)CS1 (configuration not stated)	-0.6	0.8	4.5*	-0.6	-3.4	-2.0
CN1C(=O)c2ccccc2C(C(=O)O)C1c1cn(C)c2ccccc12 (configuration not stated)	0.1	0.1	0.2	0.3	5.9*	-0.7
COc1ccc(/C=N/OC(=O)Nc2ccccc2OC)cc1	-1.1	11.8*	-1.5	3.7	1.1	-0.2
CCCc1nc2nc(C)c(NS(=O)(=O)c3ccc(CC(C)C)cc3)c(=O)n2[nH]1	0.0	1.7	4.3*	-3.7	0.4	-1.2
CCCCn1c(N)c(N(CC(C)C)C(=O)c2cc(Cl)nc3ccccc23)c(=O)[nH]c1=O	-0.3	0.5	-0.4	-1.3	-0.1	1.1*

Assay outcomes (PubChem)
